# Bioassay records deposited in PubChem by several laboratories.
# NPR1 activator: GC-A (human) enzyme activation. activation, % at 10 µM. AID 1671463. HEK293 GC-A cells, cGMP TR-FRET, EC30 ANP; 0% at EC30 ANP, 100% saturating ANP. 370,000 compounds, 0.14% hits. P16066; in the data active means activation above about 40%
# Neddyl block: inhibitors of human cullin neddylation. P61081+Q13564. TR-FRET cullin neddylation, biochemical. inhibition, % at 25 µM. 360,000 compounds, 0.58% hits. AID 651699; in the data active means inhibition above about 36%
# TLR9-MyD88 inh: blocks human TLR9 binding to MyD88; CHO BLA complementation TLR9-MyD88, CCF4 FRET ratio; inhibition, % at 4.98 µM; 340,000 compounds, 0.21% hits;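 active means inhibition above the mean over all tested compounds plus 3 SD, cut at about 21% in these data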
# TLR4-MyD88 BLA: blocks binding of human TLR4 to MyD88. 200,000 compounds, 0.18% hits. inhibition, % at 8.4 µM. O00206+Q99836. HeLa CL3-4 TLR4/MyD88 BLA complementation, FRET ratio; in the data active means inhibition above about 25%
# NPR2 activator: GC-B (human) receptor activation; AID 1920062; P20594; 370,000 compounds, 0.11% hits; activation, % at 10 µM; HEK293-GC-B cells, CNP EC30, cGMP TR-FRET; 0% at EC30 CNP, 100% saturating CNP;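 active means activation at 10 µM reaching about 35% in either raw or pattern-adjusted values, limit read from the data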
# Target sequence (P20594 whole entry, looked up): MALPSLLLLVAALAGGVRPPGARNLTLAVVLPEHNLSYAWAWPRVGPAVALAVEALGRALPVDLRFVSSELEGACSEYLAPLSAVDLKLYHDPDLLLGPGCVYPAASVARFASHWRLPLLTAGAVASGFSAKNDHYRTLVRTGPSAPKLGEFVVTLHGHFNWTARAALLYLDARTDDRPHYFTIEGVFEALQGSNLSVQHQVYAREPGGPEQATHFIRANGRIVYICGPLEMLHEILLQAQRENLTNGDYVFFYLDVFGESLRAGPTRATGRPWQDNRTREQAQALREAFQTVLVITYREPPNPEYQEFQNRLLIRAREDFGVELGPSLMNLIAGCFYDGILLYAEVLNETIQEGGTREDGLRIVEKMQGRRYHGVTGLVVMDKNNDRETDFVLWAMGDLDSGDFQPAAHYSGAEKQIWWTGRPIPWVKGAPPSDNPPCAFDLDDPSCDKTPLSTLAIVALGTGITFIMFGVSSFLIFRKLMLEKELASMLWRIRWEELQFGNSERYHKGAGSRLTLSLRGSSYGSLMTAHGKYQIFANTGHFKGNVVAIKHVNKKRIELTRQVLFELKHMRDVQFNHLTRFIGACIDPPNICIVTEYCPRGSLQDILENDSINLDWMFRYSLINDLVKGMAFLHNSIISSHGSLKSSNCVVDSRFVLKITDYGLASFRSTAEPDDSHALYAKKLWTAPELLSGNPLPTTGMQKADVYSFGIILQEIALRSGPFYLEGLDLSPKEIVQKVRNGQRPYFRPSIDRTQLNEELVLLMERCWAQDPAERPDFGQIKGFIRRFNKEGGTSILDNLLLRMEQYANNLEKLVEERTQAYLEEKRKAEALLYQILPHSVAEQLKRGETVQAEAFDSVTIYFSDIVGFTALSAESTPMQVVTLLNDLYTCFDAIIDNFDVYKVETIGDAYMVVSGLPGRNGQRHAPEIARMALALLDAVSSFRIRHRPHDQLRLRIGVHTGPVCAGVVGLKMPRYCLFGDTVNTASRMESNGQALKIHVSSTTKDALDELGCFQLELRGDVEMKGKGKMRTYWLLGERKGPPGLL
# NOD2-RIPK2 inh: NOD2-RIPK2 protein interaction inhibition. O43353. AID 624267. CHO BLA complementation NOD2-RIPK2, CCF4 ratio. 360,000 compounds, 0.38% hits. inhibition, % at 4.98 µM; in the data active means inhibition above about 21%
# Numbers stand for hits; i = inactive; nt = no result given. The list is not random: actives were taken first. Their share in the collection is about 1.2%.
SMILES,NPR1 activator,Neddyl block,TLR9-MyD88 inh,TLR4-MyD88 BLA,NPR2 activator,NOD2-RIPK2 inh
CCOC(=O)C1CCN(C(=O)c2cc3c(=O)n4cccc(C)c4nc3s2)CC1,i,nt,i,nt,i,i
CCOC(=O)Cc1ccc(Nc2nc(NCCOC)nc3ccsc23)cc1,i,i,nt,nt,i,i
Cc1cc(=O)oc2cc(OCC(=O)NC3(C#N)CCCCC3)ccc12,i,nt,i,nt,i,i
CC(=O)NC(c1ccc(C(C)C)cc1)c1c(O)ccc2ccccc12 (configuration not stated),47,i,nt,nt,i,i
CCc1c(C)nc2c(-c3ccccc3)c[nH]n2c1=O,i,43.1,i,nt,i,i
COc1ccc2cc(C(c3nnnn3C(C)(C)C)N3CCSCC3)c(=O)[nH]c2c1 (configuration not stated),i,i,i,i,i,i
Cc1ccc(C(=O)N2CCN(c3ccc(N4CCOCC4)nn3)CC2)cc1,i,61,i,nt,i,i
CCn1c(C)cc(/C=C2\NC(=O)N(Cc3ccc(Cl)cc3)C2=O)c1C,i,i,i,i,49,i
CC(C)(C)n1nnnc1C(c1cc2cc3c(cc2[nH]c1=O)OCCO3)N1CCSCC1 (configuration not stated),i,47,i,i,i,i
CCOc1ccc(OCCNC(=O)c2cc(C3CC3)nc3c2cnn3C(C)C)cc1,i,i,i,nt,i,i
O=C(c1ccc(Cl)cc1)N1CCN(c2ccc(N3CCOCC3)nn2)CC1,i,nt,i,nt,i,i
COC(=O)c1ccc(NC(C)=O)cc1O,nt,nt,nt,i,nt,nt
COc1ccc(C(C(=O)NC2CCCC2)N(C(=O)c2snc(C(N)=O)c2N)c2ccccc2OC)cc1OC (configuration not stated),i,42,i,nt,i,i
CC(=O)Nc1cccc(Oc2ncnc3scc(-c4ccccc4)c23)c1,i,i,i,i,46,i
COC(=O)c1cccc(N2CCCC2=O)c1,i,i,i,nt,i,i
COCCN1C(=O)N(c2cccc(OC)c2)C(=O)C1CC(=O)Nc1cccc(F)c1 (configuration not stated),i,i,i,nt,i,i
Cc1cccc(-c2cc3nc4c(c(N5CCCC(O)C5)n3n2)CCC4)c1 (configuration not stated),i,51,i,i,i,i
C=Cc1ccc(Cn2c(C)c(C(=O)NCc3ccc4c(c3)OCCO4)sc2=O)cc1,i,i,nt,nt,i,i
Cn1cc([C@]2(O)C(=O)Nc3ccc(OC(F)(F)F)cc32)c2ccccc21,i,i,nt,nt,i,i
CC(=O)N1CCc2cc(S(=O)(=O)NC3CCN(C(=O)OCc4ccccc4)CC3)ccc21,i,nt,nt,nt,i,nt
O=C(CSc1nc2ccccc2c(=O)n1-c1ccc(Cl)cc1)NNC(=S)Nc1ccccc1,i,nt,nt,nt,i,nt
CN(CC(=O)Nc1cc(Cl)ccc1-n1cncn1)Cc1ccccc1N1CCOCC1,i,i,i,nt,i,i
Cc1ccc2c(CC(=O)OC3CCOC3=O)coc2c1 (configuration not stated),43,i,i,i,i,i
Cn1c(N)c(C(=O)COC(=O)c2cc(S(=O)(=O)N3CCOCC3)ccc2F)c(=O)n(C)c1=O,i,i,i,nt,37,i
Cc1ccc(C(=O)N/C(=C/c2ccc(-c3cc(C(F)(F)F)ccc3Cl)o2)C(=O)NCc2cccnc2)cc1,i,48.0,i,i,i,i
SMILES,NPR1 activator,Neddyl block,TLR9-MyD88 inh,TLR4-MyD88 BLA,NPR2 activator,NOD2-RIPK2 inh
CNC(=O)c1c(NC(=O)c2cccc(N3C(=O)CCC3=O)c2)sc2c1CCCC2,i,nt,i,nt,i,i
CN(C)c1ccc(C=c2c3ccccc3n3c2c2ccccc2[n+]3C)cc1,i,39,i,nt,i,i
CCOc1cc(OCC)cc(C(=O)N2CCC[C@@H]2C(=O)N2CCC[C@@H]2C(=O)NCc2cccc(OC)c2)c1,i,nt,nt,nt,i,nt
CCCN1CCN(C(c2cc3cc(OCC)ccc3[nH]c2=O)c2nnnn2C2CCCCC2)CC1 (configuration not stated),i,45,i,i,i,i
NC(N)=N/N=C/c1ccc2cccc(OCc3ccccc3)c2n1,i,45,i,nt,i,i
CC1C(=O)N(Cc2cn(CCC3OCCO3)nn2)CCS(=O)(=O)N1Cc1ccc(-c2ccc(Cl)cc2)cc1 (configuration not stated),49,i,i,nt,i,i
O=C(CCSc1ccccn1)c1ccccc1,52,i,i,i,i,i
O=C(CCSC1=NCCCN1)c1ccc(F)cc1,78,i,i,nt,i,i
OC[C@@H]1CN(Cc2ccc(Cl)cc2)C[C@H](n2cnc3c(Nc4ccccc4)ncnc32)O1,i,47.3,nt,nt,i,i
NC(=O)c1c(NC(=O)c2cccc(N3C(=O)CCC3=O)c2)sc2c1CCCCC2,i,51.7,i,nt,i,i
CC(C)n1ncc2c(C(=O)NCCc3ccc(S(N)(=O)=O)cc3)cc(C3CC3)nc21,i,64,i,nt,i,i
COc1cc(OC)cc(C(=O)N2CCN(c3ccc(N4CCOCC4)nn3)CC2)c1,i,57,i,nt,i,i
CCc1ccccc1N(CC(=O)NCc1ccco1)C(=O)c1snc(C(N)=O)c1N,i,39,i,i,i,i
Cc1ccc(C(=O)N/C(=C\c2ccc(-c3ccc(Br)cc3)o2)C(=O)NCCCN(C)C)cc1,i,49.5,i,i,i,i
Oc1ccc(C2N=C(c3ccccc3)NC(c3ccccc3)=N2)cc1,i,i,i,i,34,i
CC[n+]1c(/C=C/N(C)c2ccccc2)n(-c2ccccc2)c2ccc(-c3nc4ccccc4s3)cc21,nt,nt,i,nt,nt,31
OCC1OC(n2cnc3c(NCc4ccccc4O)ncnc32)C(O)C1O (configuration not stated),i,61,i,nt,i,i
O=S1(=O)c2c(cccc2N2CCSCC2)Oc2ccccc2CN1Cc1cn(Cc2ccccc2C(F)(F)F)nn1,i,nt,nt,nt,i,nt
CCOc1ccc2oc(C(=O)OCC(=O)NCc3ccc(OC)cc3)c(C)c2c1,i,i,i,nt,i,i
CC(C)(C)NC(=O)C(c1ccncc1)n1c(=O)c(-c2ccco2)nc2ccccc21 (configuration not stated),i,40,nt,nt,i,i
CN(CCOC(=O)c1cc2ccccc2o1)C1CN(Cc2cn(Cc3ccccc3C(F)(F)F)nn2)S(=O)(=O)C1 (configuration not stated),i,nt,nt,nt,i,nt
CC(C)Cn1nc(NC(=O)c2ccco2)c2cc3ccccc3nc21,i,46,i,nt,i,i
COc1cccc(C2=CC(c3ccc(C)cc3)n3ncnc3N2)c1 (configuration not stated),nt,nt,nt,i,nt,nt
Cc1[nH]n(-c2ccccc2)c(=O)c1/C=N/NC(=O)c1ccc(O)cc1O,nt,61,i,nt,nt,i
COC(=O)c1ccc(CSc2ncnc3c2sc2nc(N4CCOCC4)c4c(c23)CCCC4)o1,50,i,i,i,62,i
CC1(C)C2CCC1(CS(=O)(=O)Nc1ccccc1)C(=O)C2 (configuration not stated),i,i,i,i,i,i
O=C(c1cc(Br)ccc1Cl)N1CCN(c2ccc(N3CCOCC3)nn2)CC1,i,60,i,nt,i,i
Cc1cc(OCC(C)CN2CCC(C(O)(c3ccccc3)c3ccccc3)CC2)ccc1Br (configuration not stated),i,nt,nt,nt,i,nt
CC(C)C(=O)N1CCC(Oc2cccnc2)CC1,i,nt,nt,nt,i,nt
